# Measurements as given in PubChem BioAssay.
# “And” between values parts separate entries of the source, which are not always exact repeats. Identical values can stand only once. For part of these data: Measured potencies and affinities stand elsewhere. The source made the active and inactive calls.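 Rule for the calls, unless noted: active = mean z-score across replicates of 1.96 or higher in either the MELAS or the Rieske mutant cell line; inactive = the rest.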
# Assays:
# [1] = blockers of polyQ-driven CASP3 activation – cell-based (AID 1583); settings: polyglutamine-induced caspase-3 activation, cell assay; stronger effect = higher value;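 tested at 10 µM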
# [2] = yeast 75Q aggregation reduction – 75Q-TubU reporter (AID 1593); settings: Yeast 75Q polyglutamine aggregation reporter
# [3] = restoration of touch response, mutant HTT neurons – whole organism, C. elegans mechanosensory neurons, N-terminal huntingtin (AID 1599); settings: C. elegans polyQ-huntingtin mechanosensory neurons, stronger effect = higher value
# [4] = blockers of cytochrome c efflux from mitochondria – biochemical, purified mitochondria (AID 1603); settings: stronger effect = lower value;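 note: mouse liver mitochondria challenged with calcium chloride; signal normalized to the plate average as 100%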
# [5] = polyglutamine aggregate formation blockers (AID 1604); settings: polyglutamine-induced protein aggregation inhibition assay; stronger effect = higher value; tested at 2.5 µM
# [6] = glutamate transport activators, MN-1 cells, MN-1 cell line (AID 1612); settings: MN-1 motor neuron cells, stronger effect = higher value;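 note: tested at 1 µM final; 0% = mean of DMSO vehicle wells on each plate; positive means more glutamate uptake than control and negative means less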
# [7] = 75Q-TubH aggregate inhibition, S. cerevisiae, yeast (AID 1616); settings: S. cerevisiae 75Q-TubH polyglutamine aggregation suppression; stronger effect = higher value
# [8] = P. berghei load reduction in hepatocytes – cell-based, HepG2, luciferase luminescence, HepG2 viability, primary screen (AID 624349; in the data active = parasite load remaining mostly below about 12%, no sharp cut-off; inactive = mostly above about 10%;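 note: 100% = mean of DMSO negative control wells on the same plate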); settings: P. berghei liver stage in HepG2, luciferase luminescence, concentration not given here; parasite load remaining: stronger effect = lower value; viability: measured here: HepG2 viability without parasites
# [9] = target: 6-phosphogluconate dehydrogenase, decarboxylating (Homo sapiens) (UniProt P52209); test: inhibition of human phosphogluconate dehydrogenase – biochemical, recombinant enzyme, NADPH absorbance, primary screen (AID 1159550;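 active = at least 20% inhibition of 6-phosphogluconate dehydrogenase activity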); settings: recombinant 6PGD, NADPH absorbance 341 nm; at 10 µM; stronger effect = higher value
# [10] = EMT-state selective cytotoxicity in co-culture – imaging, PC-3E GFP, TEM4-18 mCherry, primary screen (AID 1345086;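 active = compounds killing one labelled cell type while sparing the other, by normalised counts and ratio limits, not self-fluorescent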;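 for all read-outs here: cells exposed to compound for 72 h before imaging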;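 for red/green cell ratio (normalised): normalised mesenchymal count divided by normalised epithelial count so high means epithelial killing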); settings: PC-3E GFP / TEM4-18 mCherry co-culture, imaging cell counts, at 1 µM; for red/green cell ratio (normalised): actives lie on both sides, counts scaled to control wells, 1 = unselective
# [11] = viability loss with induced miR-34 in A549 – imaging, A549 dox-inducible miR-34, nuclei and caspase counts, primary screen (AID 1347080;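 active = compounds whose cell count with miR-34 switched on is under 0.7 times the count with it off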); settings: A549 miR-34 inducible, Hoechst nuclei count, 48 h
# [12] = target: Mitogen-activated protein kinase 7 (Homo sapiens) (UniProt Q13164); test: Gal4-ERK5 driven luciferase induction – cell-based, HTS, primary screen (AID 1508626;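 active = luciferase signal above three times the same-plate solvent-only control wells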;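 note: luciferase driven by Gal4-ERK5 fusion binding five Gal4 sites before minimal TATA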); settings: HeLa Gal4-ERK5 transactivation, 18 h, at 5 µM, stronger effect = higher value
# [13] = GFP-Q80 aggregate reduction, neuronal-like cells, cell-based, NGF-treated PC12, GFPQ80 (AID 1614); settings: PC12 NGF-treated GFP-polyQ80 inclusion reduction;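 note: lower means fewer inclusions and 0 means no inclusions at all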
# [14] = MELAS cybrid and Rieske KO viability enhancers – cell-based, MELAS cybrids, Rieske KO mouse fibroblasts, CellTiter-Glo, primary screen (AID 1508586); settings: low glucose;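 note: z relative to plate mean and SD of compound and empty wells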
# [15] = compounds altering circadian rhythm period length – cell-based, LOPAC library, luminescence reporter (AID 2774; call rule not given here;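 note: values are relative to mean of DMSO wells on each plate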); settings: circadian reporter cells, at 7 µM, actives lie on both sides
# [16] = system: Hepatitis C virus NS3 helicase; test: blockers of NS3h binding to ssDNA – biochemical, fluorescence polarization, LOPAC1280 library, primary screen (AID 687035; in the data active = inhibition above about 37%); settings: Purified HCV NS3 helicase, Cy5-dT15 ssDNA binding fluorescence polarization; stronger effect = higher value; concentration not given here
# [17] = compounds altering Cy5-DNA-NS3h complex signal – biochemical, LOPAC1280, artefact control for HCV NS3 helicase inhibitor project (AID 687037; call rule not given here); settings: Cy5-DNA-NS3h complex fluorescence interference counterscreen
# [18] = blockers of cellular phospholipid synthesis – cell-based, LOPAC library, screen 4, primary screen (AID 1347384; call rule not given here); settings: animal cells, phospholipid biosynthesis inhibition screen; at 10 µM
# [19] = galactose survival enhancers in mitochondrial complex I cybrids – cell-based, galactose medium, ATP luminescence, primary screen (AID 1645843;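 active = z-score of at least 1.8 in each of two replicates, scored against plate mean and spread of sample wells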;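 note: positive z means more ATP and so rescue of galactose-driven cybrid death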); settings: complex I mutant cybrid cells, 72 h, stronger effect = higher value
# [20] = measured here: epithelial PC-3E GFP cell survival
# [21] = measured here: mesenchymal TEM4-18 mCherry cell survival
# [22] = stronger effect = lower value, cell number ratio, induced over uninduced
# [23] = measured here: relative caspase fold change +Dox/-Dox
# [24] = measured here: total cells with miR-34 induction, stronger effect = lower value
# [25] = measured here: total cells without miR-34 induction
# [26] = MELAS cybrid survival, CellTiter-Glo 48 h, stronger effect = higher value
# [27] = Rieske KO mouse fibroblast survival, CellTiter-Glo 72 h
# Chain of Mitogen-activated protein kinase 7 (Homo sapiens) (Q13164 whole entry, looked up, the tested form may be a part): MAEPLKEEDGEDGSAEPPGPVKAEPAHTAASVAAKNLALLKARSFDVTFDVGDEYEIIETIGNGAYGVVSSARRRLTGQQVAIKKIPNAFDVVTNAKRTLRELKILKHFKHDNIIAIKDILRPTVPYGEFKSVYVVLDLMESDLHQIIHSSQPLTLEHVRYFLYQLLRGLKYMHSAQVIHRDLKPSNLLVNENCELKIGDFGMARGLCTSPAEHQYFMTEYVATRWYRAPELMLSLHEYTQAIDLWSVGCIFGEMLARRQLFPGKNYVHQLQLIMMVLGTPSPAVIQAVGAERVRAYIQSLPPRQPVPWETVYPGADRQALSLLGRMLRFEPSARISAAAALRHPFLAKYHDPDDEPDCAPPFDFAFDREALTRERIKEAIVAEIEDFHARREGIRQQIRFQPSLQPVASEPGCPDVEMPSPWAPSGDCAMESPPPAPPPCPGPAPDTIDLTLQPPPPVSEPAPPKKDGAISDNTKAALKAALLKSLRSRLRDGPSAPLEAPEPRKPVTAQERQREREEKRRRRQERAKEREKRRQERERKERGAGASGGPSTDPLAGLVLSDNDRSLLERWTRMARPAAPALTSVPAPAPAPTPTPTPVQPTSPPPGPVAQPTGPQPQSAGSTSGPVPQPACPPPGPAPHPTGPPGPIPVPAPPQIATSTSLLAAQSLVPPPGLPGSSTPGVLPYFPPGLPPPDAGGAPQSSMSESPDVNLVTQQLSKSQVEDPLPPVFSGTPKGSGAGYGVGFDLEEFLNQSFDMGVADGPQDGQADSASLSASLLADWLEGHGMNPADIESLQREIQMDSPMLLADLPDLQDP
# Chain of 6-phosphogluconate dehydrogenase, decarboxylating (Homo sapiens) (P52209 whole entry, looked up): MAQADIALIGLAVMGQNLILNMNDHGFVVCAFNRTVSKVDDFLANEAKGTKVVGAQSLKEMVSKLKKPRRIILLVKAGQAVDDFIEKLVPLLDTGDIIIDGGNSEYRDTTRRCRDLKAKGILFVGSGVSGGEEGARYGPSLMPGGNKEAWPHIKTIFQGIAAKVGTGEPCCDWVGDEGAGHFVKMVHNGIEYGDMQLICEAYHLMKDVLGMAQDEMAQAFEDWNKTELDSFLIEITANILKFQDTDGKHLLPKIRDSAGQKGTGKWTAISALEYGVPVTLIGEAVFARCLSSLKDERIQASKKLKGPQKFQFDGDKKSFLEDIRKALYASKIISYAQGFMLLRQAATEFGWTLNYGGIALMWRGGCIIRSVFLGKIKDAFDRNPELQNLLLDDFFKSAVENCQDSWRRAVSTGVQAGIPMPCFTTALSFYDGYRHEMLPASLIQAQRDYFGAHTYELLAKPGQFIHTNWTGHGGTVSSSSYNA
smiles,measurement,setting,value
Cc1cc(/C=C/c2ccc3cc(N(C)C)ccc3[n+]2C)c(C)n1-c1ccccc1,inhibition,[1],21.2%
same,score,[2],-2.18
same,rescue above control,[3],0
same,cytochrome c release ratio,[4],0.75
same,inhibition of aggregation,[5],-12.8%
same,glutamate uptake change,[6],-15.7%
same,aggregation suppression score,[7],-0.227
same,parasite load remaining,[8],0.35% (inactive) and 0.64% (inactive)
same,viability,[8],46.6% and 62.4%
same,inhibition,[9],5.46% (inactive)
same,red/green cell ratio (normalised),[10],2.7 (active)
same,normalised cell number,[10]; [20],0.4
same,normalised cell number,[10]; [21],1.08
same,fold change,[11]; [22],1.07 (inactive)
same,fold change,[11]; [23],0.697
same,cell count,[11]; [24],1790
same,cell count,[11]; [25],1670
same,luciferase signal,[12],28 AU (inactive)
CN(C)CCOC(c1ccccc1)c1ccccc1 (tested in a mixture with another compound),inhibition,[1],13%
same,score,[2],1.21
same,rescue above control,[3],26.8
same,cytochrome c release ratio,[4],1.23
same,inhibition of aggregation,[5],69.8%
same,glutamate uptake change,[6],-19.1%
same,inclusion score,[13],2
same,aggregation suppression score,[7],0.942
same,inhibition,[9],11% (inactive)
same,red/green cell ratio (normalised),[10],1.07 (inactive)
same,normalised cell number,[10]; [20],1.32
same,normalised cell number,[10]; [21],1.41
same,fold change,[11]; [22],0.893 (inactive) and 0.836 (inactive)
same,fold change,[11]; [23],1.17 and 1.81
same,cell count,[11]; [24],8830 and 11000
same,cell count,[11]; [25],9890 and 13100
same,z-score,[14]; [26],0.49 (inactive)
same,z-score,[14]; [27],0.296
same,luciferase signal,[12],28 AU (inactive)
O=c1c2ccccc2oc2ccccc12,inhibition,[9],0.222% (inactive)
same,red/green cell ratio (normalised),[10],1.1 (inactive)
same,normalised cell number,[10]; [20],0.96
same,normalised cell number,[10]; [21],1.06
same,fold change,[11]; [22],0.991 (inactive)
same,fold change,[11]; [23],0.506
same,cell count,[11]; [24],7550
same,cell count,[11]; [25],7620
same,z-score,[14]; [26],-0.409 (inactive)
same,z-score,[14]; [27],-0.0965
same,luciferase signal,[12],64 AU (inactive)
C1N2CN3CN1CN(C2)C3,inhibition,[1],10.1%
same,score,[2],0.91
same,rescue above control,[3],-6.88
same,cytochrome c release ratio,[4],1.01
same,inhibition of aggregation,[5],27.8%
same,glutamate uptake change,[6],-31.9%
same,inclusion score,[13],2
same,aggregation suppression score,[7],0.744
same,parasite load remaining,[8],80.4% (inactive) and 31.8% (inactive)
same,viability,[8],76.7% and 89.4%
same,inhibition,[9],6.67% (inactive)
same,red/green cell ratio (normalised),[10],1 (inactive)
same,normalised cell number,[10]; [20],1.13
same,normalised cell number,[10]; [21],1.13
same,fold change,[11]; [22],0.9 (inactive) and 0.915 (inactive)
same,fold change,[11]; [23],0.914 and 0.53
same,cell count,[11]; [24],8000 and 12000
same,cell count,[11]; [25],8890 and 13100
same,z-score,[14]; [26],-0.156 (inactive) and 0.632 (inactive)
same,z-score,[14]; [27],-0.286 and -0.336
same,luciferase signal,[12],64 AU (inactive)
CN(C)CCC(c1ccc(Br)cc1)c1ccccn1 (stereo unspecified),period change,[15],0.005 h (inactive)
same,inhibition,[16],0% (inactive)
same,fluorescence ratio (interference),[17],0.9 (inactive)
same,inhibition,[9],5% (inactive)
same,red/green cell ratio (normalised),[10],1.05 (inactive)
same,normalised cell number,[10]; [20],1.13
same,normalised cell number,[10]; [21],1.19
same,outcome,[18],inactive
same,z-score,[14]; [26],-0.114 (inactive) and -0.273 (inactive) and -0.659 (inactive)
same,z-score,[14]; [27],-0.476 and -0.248 and 0.132
same,luciferase signal,[12],48 AU (inactive)
same,z-score,[19],-0.18 (inactive) and -0.16 (inactive) and 0.035 (inactive)
NCC(O)CC(=O)O (stereo unspecified),inhibition,[1],11.2%
same,score,[2],1.7
same,rescue above control,[3],-10.6
same,cytochrome c release ratio,[4],1.09
same,inhibition of aggregation,[5],57.7%
same,glutamate uptake change,[6],9.66%
same,inclusion score,[13],2
same,aggregation suppression score,[7],1.63
same,parasite load remaining,[8],157% (inactive)
same,viability,[8],91.4%
same,inhibition,[9],-18.3% (inactive)
same,red/green cell ratio (normalised),[10],0.75 (inactive)
same,normalised cell number,[10]; [20],1.28
same,normalised cell number,[10]; [21],0.96
same,luciferase signal,[12],44 AU (inactive)
